Among the data in PubChem BioAssay (EPA / NIEHS) are AC50 and outcome values, retold here.

Test [1] can be described thus: ATG_CRE_CIS: Attagene CIS-FACTORIAL HepG2 Assay for human cAMP Responsive Element (CRE) binding protein 3 (AID 2282926). The note with it: HepG2 CRE cis-reporter, Attagene multiplexed mRNA; actives raise or lower the signal. The method in brief: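 Human liver HepG2, transient MRTU transfection, 24 h compound exposure. Total RNA → oligo(dT) RT → PCR → 6-FAM primer extension → HpaI cut → CE. Activity called both directions vs DMSO.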

Test [2] addresses CCAAT/enhancer-binding protein beta (Homo sapiens) (UniProt P17676). Briefly: ATG_C_EBP_CIS: Attagene CIS-FACTORIAL HepG2 Assay for human CCAAT/Enhancer Binding Protein (C/EBP) beta (AID 2282927). The note with it: HepG2 Attagene cis-factorial transcription factor reporter; actives raise or lower the signal. The method in brief: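 HepG2, transient MRTU transfection, 24 h treatment. RT-PCR plus CE fluorescence; DMSO negative control, bidirectional fit.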

A short description of test [3]: ATG_CMV_CIS: Attagene CIS-FACTORIAL HepG2 Assay for human CMV (Internal Marker) (AID 2282928).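 Further: endpoint acts as a background internal control marker rather than a target.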 To be noted: HepG2 CMV promoter reporter, transcription factor profiling; actives raise or lower the signal. The method in brief:
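CMV internal-marker background readout in transiently transfected HepG2 cells bearing cis-regulated reporter units. Reporter mRNA is measured 24 h after dosing by RT-PCR and capillary electrophoresis, with bidirectional fitting against DMSO.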

A short description of test [4]: ATG_DR4_LXR_CIS: Attagene CIS-FACTORIAL HepG2 Assay for human Liver X Receptor (LXR), DR4 submotif (AID 2282929). To be noted: HepG2 Attagene DR4 cis-reporter, mRNA transcription; actives raise or lower the signal. The method in brief:
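Cells were transfected with multiple reporter transcription units, exposed to chemicals for 24 hours, then lysed for RNA. Reporter mRNA induction was measured by RT-PCR with capillary electrophoresis detection and fitted in both directions relative to DMSO.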

In test [5] the target is Aryl hydrocarbon receptor (Homo sapiens) (UniProt P35869). Put plainly: ATG_Ahr_CIS: Attagene CIS-FACTORIAL HepG2 Assay for human Aryl Hydrocarbon Receptor (Ahr) (AID 2282930). To be noted: HepG2 AhR cis-factorial reporter transcription; actives raise or lower the signal. The method in brief: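 Endogenous factor activity is tracked through cis-promoter reporter units transfected into HepG2 cells. Transcript levels at 24 h are read by fluorescent RT-PCR and capillary electrophoresis, with activity in either direction scored relative to DMSO.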

Test [6] in a line: ATG_AP_1_CIS: Attagene CIS-FACTORIAL HepG2 Assay for human Activator Protein 1 (AP-1) (AID 2282931). The note with it: HepG2 Attagene cis-factorial AP-1 reporter mRNA; actives raise or lower the signal. The method in brief: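 Endogenous transcription-factor activity in human HepG2 liver cells is read through a cis-promoter reporter transcript, sampled 24 h after dosing. Detection uses RT-PCR with capillary electrophoresis; values come from bidirectional fitting relative to DMSO.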

Test [7] can be described thus: ATG_AP_2_CIS: Attagene CIS-FACTORIAL HepG2 Assay for human Activator Protein 2 (AP-2) (AID 2282932). To be noted: HepG2 AP-2 cis-reporter, Attagene transcription factor profiling; actives raise or lower the signal. The method in brief:
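Multiplexed mRNA reporter assay in HepG2: cis-regulated units report endogenous factor activity after 24 h treatment. Fluorescence from capillary electrophoresis of RT-PCR products gives the signal, with DMSO as baseline.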

Test [8] is described as follows: ATG_BRE_CIS: Attagene CIS-FACTORIAL HepG2 Assay for human Bone Morphogenetic Protein (BMP) Response Element (BRE) (AID 2282933). To be noted: HepG2 BMP response element reporter, Attagene transcription factor profiling; actives raise or lower the signal. The method in brief: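 Multiplexed cis-reporter assay, HepG2, 24 h exposure. mRNA from reporter units quantified via RT-PCR/CE; DMSO baseline; bidirectional curve fit.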

Test [9] addresses Retinoic acid receptor alpha (Homo sapiens) (UniProt P10276). Briefly: ATG_DR5_RAR_CIS: Attagene CIS-FACTORIAL HepG2 Assay for human Retinoic Acid Receptor Alpha (RARE), DR5 submotif (AID 2282934).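 On AC50: reporter responds to endogenous RAR alpha beta and gamma in HepG2 not RARA alone.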 To be noted: HepG2 Attagene cis-factorial RARE DR5 reporter, mRNA; actives raise or lower the signal. In outline:
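After 24 h of chemical exposure, transiently transfected HepG2 cells were lysed for total RNA; the DR5-regulated reporter transcript was quantified via RT-PCR and capillary electrophoresis, with activity fitted bidirectionally against DMSO.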

Test [10] concerns the target Transcription factor E2F1 (Homo sapiens) (UniProt Q01094). Briefly: ATG_E2F_CIS: Attagene CIS-FACTORIAL HepG2 Assay for human E2F Transcription Factor 1 (AID 2282935). The note with it: HepG2 Attagene cis-reporter, E2F reporter RNA transcripts; actives raise or lower the signal. In outline:
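Measures reporter transcript levels via RT-PCR with capillary electrophoresis detection in HepG2 cells harboring cis-regulated reporter units; 24 h post-dose; bidirectional curve fitting with DMSO as baseline.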

SMILES strings stand for the structures. Several values for one entry are separate records, joined by “and”; a condition that tells them apart may be missing. Equal entries are not always repeated. More than one record can exist for a structure, and the calls need not agree. Activity calls are given as the source filed them. How the source made its calls: active means hit-call score of the fitted dose curve at least 0.9, where 1 is the maximum; inactive means score below 0.9.

CCAAT/enhancer-binding protein beta (Homo sapiens), sequence (P17676 whole entry, looked up): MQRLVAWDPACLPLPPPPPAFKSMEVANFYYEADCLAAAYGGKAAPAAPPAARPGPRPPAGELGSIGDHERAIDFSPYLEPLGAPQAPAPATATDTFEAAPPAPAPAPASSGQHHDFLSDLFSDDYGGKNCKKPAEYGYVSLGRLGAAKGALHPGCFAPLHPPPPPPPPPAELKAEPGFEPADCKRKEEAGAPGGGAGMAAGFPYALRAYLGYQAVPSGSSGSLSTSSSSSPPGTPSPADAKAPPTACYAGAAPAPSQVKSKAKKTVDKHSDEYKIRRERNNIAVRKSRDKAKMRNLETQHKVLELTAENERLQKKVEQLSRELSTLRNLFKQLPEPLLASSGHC
Retinoic acid receptor alpha (Homo sapiens), sequence (P10276 whole entry, looked up): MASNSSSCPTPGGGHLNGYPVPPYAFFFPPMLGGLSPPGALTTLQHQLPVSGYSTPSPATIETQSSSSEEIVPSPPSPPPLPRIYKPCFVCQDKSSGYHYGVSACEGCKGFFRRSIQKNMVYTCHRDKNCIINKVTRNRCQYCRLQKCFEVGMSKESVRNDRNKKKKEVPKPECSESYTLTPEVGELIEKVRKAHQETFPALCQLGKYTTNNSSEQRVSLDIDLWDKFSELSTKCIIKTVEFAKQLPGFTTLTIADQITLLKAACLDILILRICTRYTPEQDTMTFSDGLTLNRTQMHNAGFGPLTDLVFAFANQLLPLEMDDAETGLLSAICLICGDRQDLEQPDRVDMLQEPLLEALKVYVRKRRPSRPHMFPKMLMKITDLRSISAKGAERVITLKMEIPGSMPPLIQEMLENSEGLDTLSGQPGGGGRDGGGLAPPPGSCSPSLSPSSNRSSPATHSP
Transcription factor E2F1 (Homo sapiens), sequence (Q01094 whole entry, looked up): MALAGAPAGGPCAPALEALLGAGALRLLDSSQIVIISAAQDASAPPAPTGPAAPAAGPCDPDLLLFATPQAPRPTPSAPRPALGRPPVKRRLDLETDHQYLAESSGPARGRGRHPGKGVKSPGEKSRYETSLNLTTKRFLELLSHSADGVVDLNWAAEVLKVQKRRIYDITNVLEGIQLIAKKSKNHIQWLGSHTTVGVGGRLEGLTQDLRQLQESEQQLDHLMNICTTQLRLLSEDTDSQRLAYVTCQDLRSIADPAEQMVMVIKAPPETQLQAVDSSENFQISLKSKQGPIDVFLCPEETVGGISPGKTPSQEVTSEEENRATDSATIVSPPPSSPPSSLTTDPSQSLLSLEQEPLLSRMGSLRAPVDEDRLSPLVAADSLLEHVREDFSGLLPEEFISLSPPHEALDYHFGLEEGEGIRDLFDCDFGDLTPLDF
Aryl hydrocarbon receptor (Homo sapiens), sequence (P35869 whole entry, looked up): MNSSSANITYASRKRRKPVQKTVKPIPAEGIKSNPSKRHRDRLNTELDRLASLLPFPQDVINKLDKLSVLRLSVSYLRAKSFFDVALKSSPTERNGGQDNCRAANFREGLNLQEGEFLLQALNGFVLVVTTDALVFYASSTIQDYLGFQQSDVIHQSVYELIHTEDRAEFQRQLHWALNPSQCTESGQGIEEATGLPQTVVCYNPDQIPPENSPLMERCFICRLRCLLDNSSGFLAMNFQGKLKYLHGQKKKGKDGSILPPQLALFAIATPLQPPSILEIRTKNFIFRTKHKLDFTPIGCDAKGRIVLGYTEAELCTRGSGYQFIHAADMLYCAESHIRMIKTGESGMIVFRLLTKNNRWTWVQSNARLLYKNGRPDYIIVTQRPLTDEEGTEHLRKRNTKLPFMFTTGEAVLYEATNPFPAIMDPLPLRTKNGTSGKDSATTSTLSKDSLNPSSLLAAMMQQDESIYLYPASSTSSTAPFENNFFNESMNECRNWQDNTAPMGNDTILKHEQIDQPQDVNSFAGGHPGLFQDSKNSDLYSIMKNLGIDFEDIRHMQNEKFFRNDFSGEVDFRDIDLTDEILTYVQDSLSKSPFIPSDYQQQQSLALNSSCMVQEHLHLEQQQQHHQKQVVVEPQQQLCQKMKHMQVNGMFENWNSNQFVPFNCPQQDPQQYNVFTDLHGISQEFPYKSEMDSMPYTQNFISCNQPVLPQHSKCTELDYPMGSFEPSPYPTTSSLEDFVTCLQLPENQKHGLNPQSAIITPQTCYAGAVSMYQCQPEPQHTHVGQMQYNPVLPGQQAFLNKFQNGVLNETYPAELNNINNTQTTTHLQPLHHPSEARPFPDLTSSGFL

One may read the AC50 as the concentration at which the activity in the assay is half-maximal. For the compound `O=C(Nc1ccc([N+](=O)[O-])cc1Cl)c1cc(Cl)ccc1O`, the AC50 in test [1] is 506 nM (active); in test [2], 463 nM (active); in test [3] it was 1.16 µM (active); in test [6] it was 1.01 µM (active); in test [8] it was 0.652 µM (active). For the same compound, the compound was called inactive in test [4], in [5], in test [7], in test [9] and in test [10].

As to `c1ccc(Nc2ccccc2)cc1`, the compound was classed as inactive in test [1], in test [2], in test [3], in [4], in test [6] and in test [7]. Besides, the compound was classed as inactive in test [8], in test [9] and in test [10]. Further, the AC50 in test [8] was 16.6 µM (active).

As for `CSC(=O)c1cccc2nnsc12`, the compound was called inactive in test [1], in [2], in test [3], in [4], in [6] and in test [7]. The compound was classed as inactive in test [8], in [9] and in [10].

With `CCCCC(CC)COC(=O)c1ccccc1C(=O)O` (centres undefined), the compound was classed as inactive in [1], in [2], in test [3], in test [4], in test [6] and in test [7]. Besides, the outcome in [8] and in test [10] was inactive.

As for `CCN(CC)C(=O)c1cccc(C)c1`, the compound was called inactive in test [1], in [2], in [3], in test [4], in [5] and in test [6]. The compound was classed as inactive in [7], in [8], in test [9] and in [10].

`S=C(S)NCCNC(=S)S.[Mn+2].[S-]C([S-])=NCCN=C([S-])[S-].[Zn+2]`: the AC50 in [1] was 10.1 µM (active) and 9.92 µM (active); in [3], 231 nM (active) and 1.21 µM (active) and 343 nM (active); in test [6], 20.7 µM (active) [middle of 4 runs]; in test [7], 4.93 µM (active). In addition, the call in test [1], in test [2], in test [3], in [6], in test [7] and in test [8] was inactive. Besides, the compound was classed as inactive in [10].

As to `CN(C)C(=O)Nc1ccc(Cl)c(Cl)c1`, the call in [1], in test [2], in test [3], in test [4], in test [6] and in [7] was inactive. Also, the result in test [8], in test [9] and in test [10] was inactive. The AC50 in test [3] was 79.1 µM (active); in test [6], 27.7 µM (active); in test [8], 22.2 µM (active).

On to `CC(C)CCCCCCc1ccc(O)cc1`, for which the AC50 in test [1] is 17.3 µM (active) and 16.4 µM (active); in [2] it was 18.1 µM (active) and 15.4 µM (active); in test [3] it was 13.1 µM (active) and 17.4 µM (active); in test [6], 17 µM (active); in [7], 18.2 µM (active) and 17.2 µM (active); in test [8] it was 20.7 µM (active). In test [9], the AC50 was 11.1 µM (active). Moreover, the compound was called inactive in test [1], in test [2], in test [3], in [6], in test [7] and in test [8]. Moreover, the compound was called inactive in test [9] and in test [10].

For the compound `OB(O)O`, the compound was classed as inactive in [1], in [2], in [3], in [4], in [5] and in test [6]. Moreover, the compound was classed as inactive in test [7], in test [8], in test [9] and in test [10].

Consider `COc1nc(C)nc(NC(=O)NS(=O)(=O)c2ccccc2OCCCl)n1`, for which the call in test [1], in test [2], in test [3], in [4], in test [6] and in test [7] was inactive. For the same compound, the compound was classed as inactive in test [8], in [9] and in test [10]. Besides, in test [4], the AC50 is 9.13 µM (active).

Regarding `C#CCOC(=O)[C@@H](C)Oc1ccc(Oc2ncc(Cl)cc2F)cc1`, the compound was called inactive in [1], in test [2], in test [3], in test [4], in [5] and in [6]. The call in test [7], in test [8], in test [9] and in test [10] was inactive.

For the compound `CCOC(=O)[C@H](C)Oc1ccc(Oc2nc3ccc(Cl)cc3o2)cc1`, the call in [1], in [2], in test [3], in [4], in [5] and in test [6] was inactive. Also, the outcome in [7], in test [8], in test [9] and in [10] was inactive.

As to `COC(=O)c1c(Cl)nn(C)c1S(=O)(=O)NC(=O)Nc1nc(OC)cc(OC)n1`, the result in [1], in test [3], in test [4], in [6], in [7] and in test [8] was inactive. For the same compound, the outcome in [9] and in [10] was inactive. The AC50 in [2] is 4060 nM (active).
